{
  "source": "PubChem BioAssay",
  "key": {"[1]": {"assay": "small molecules captured by biotinylated probe aFSTL3 – biochemical, small-molecule microarray, fluorescence 635/667, stem cell growth factor project, primary screen (AID 1064);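 note: measures binding of the biotinylated anti-FSTL3 antibody to printed compounds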", "details": "higher = more signal"}, "[2]": {"assay": "binders from COS7 lysate, DM2A8 probe, primary screen, torsin A project, cell lysate, small-molecule microarray, fluorescence 635/667 (AID 1065)", "details": "higher = more signal, COS7 lysate expressing mutant human TOR1A"}, "[3]": {"assay": "small molecules captured by biotinylated probe aFGF2 – biochemical, small-molecule microarray, fluorescence 635/667, stem cell growth factor project, primary screen (AID 1067);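 note: measures binding of biotinylated aFGF2 protein to printed compounds on slides; z-score merges feature fluorescence and signal-to-noise across triplicate slides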", "details": "higher = more signal"}, "[4]": {"assay": "small molecules captured by biotinylated probe aFGF10 – biochemical, small-molecule microarray, fluorescence 635/667, stem cell growth factor project, primary screen (AID 1071);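 note: score merges 667 nm spot intensity and signal to noise from triplicate slides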", "details": "higher = more signal"}, "[5]": {"biological_target": "Neurogenic locus notch homolog protein 2 (Homo sapiens) (UniProt Q04721)", "sequence (Q04721 whole entry, looked up)": "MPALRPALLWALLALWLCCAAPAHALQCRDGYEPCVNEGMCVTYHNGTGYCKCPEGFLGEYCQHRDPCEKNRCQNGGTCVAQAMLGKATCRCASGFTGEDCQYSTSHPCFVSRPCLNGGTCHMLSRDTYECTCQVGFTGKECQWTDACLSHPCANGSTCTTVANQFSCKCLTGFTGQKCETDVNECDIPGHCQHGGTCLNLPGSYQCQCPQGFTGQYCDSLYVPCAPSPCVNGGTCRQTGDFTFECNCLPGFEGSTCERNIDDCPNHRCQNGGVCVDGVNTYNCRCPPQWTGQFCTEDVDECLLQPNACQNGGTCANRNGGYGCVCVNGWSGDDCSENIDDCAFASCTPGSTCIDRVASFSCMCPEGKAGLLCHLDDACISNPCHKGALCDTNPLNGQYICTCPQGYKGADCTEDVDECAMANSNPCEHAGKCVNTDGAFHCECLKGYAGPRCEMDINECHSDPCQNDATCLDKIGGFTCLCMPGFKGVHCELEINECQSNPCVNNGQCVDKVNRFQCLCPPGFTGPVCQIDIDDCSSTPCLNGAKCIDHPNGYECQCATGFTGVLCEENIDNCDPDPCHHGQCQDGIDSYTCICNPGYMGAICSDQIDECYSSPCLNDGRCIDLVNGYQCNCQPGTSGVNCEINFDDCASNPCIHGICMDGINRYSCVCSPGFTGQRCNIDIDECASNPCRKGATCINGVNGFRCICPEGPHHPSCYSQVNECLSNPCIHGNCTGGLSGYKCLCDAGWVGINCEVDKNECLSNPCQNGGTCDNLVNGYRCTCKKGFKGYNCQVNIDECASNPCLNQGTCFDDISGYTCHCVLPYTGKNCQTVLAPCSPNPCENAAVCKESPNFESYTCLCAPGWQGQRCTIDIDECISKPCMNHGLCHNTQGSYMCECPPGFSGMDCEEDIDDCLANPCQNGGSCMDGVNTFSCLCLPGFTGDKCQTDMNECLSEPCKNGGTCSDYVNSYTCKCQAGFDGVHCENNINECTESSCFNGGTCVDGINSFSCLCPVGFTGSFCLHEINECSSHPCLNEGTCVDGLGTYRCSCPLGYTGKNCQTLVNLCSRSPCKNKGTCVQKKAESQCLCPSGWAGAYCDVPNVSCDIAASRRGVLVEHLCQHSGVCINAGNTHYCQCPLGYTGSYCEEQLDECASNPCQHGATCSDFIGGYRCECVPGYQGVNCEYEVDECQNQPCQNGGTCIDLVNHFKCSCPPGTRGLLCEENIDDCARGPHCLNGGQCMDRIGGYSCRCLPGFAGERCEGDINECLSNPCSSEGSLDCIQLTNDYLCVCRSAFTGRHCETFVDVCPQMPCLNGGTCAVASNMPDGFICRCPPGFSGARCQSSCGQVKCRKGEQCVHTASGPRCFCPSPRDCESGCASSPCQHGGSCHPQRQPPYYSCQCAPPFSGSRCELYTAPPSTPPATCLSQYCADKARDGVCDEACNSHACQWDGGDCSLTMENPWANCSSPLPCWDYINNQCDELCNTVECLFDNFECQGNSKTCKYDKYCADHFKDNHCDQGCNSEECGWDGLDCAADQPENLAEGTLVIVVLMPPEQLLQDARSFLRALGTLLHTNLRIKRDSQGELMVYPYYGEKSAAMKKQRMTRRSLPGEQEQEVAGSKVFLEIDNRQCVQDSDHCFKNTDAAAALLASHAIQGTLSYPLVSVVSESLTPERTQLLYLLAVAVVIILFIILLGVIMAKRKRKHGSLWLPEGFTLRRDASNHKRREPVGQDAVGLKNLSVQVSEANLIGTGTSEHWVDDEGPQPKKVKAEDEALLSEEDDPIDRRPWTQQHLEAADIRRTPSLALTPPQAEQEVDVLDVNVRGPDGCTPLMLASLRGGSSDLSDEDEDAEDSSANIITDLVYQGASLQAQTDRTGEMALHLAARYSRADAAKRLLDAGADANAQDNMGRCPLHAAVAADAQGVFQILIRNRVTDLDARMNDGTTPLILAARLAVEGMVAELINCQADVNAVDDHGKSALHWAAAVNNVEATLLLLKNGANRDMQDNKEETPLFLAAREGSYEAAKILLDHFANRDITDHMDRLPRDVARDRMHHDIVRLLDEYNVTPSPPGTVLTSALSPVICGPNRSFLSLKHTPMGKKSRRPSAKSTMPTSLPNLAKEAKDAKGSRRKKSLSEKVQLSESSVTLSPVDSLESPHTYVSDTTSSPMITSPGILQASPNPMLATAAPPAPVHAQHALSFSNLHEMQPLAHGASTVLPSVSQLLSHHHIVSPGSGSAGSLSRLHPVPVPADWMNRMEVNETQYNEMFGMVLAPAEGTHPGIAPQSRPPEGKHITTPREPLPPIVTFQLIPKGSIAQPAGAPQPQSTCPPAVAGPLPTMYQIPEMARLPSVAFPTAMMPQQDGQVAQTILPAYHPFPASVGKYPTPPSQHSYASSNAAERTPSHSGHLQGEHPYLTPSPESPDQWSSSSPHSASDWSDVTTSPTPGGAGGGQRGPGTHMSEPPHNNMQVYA", "assay": "small molecules binding Notch2 protein – biochemical, small-molecule microarray, 635 nm fluorescence, stem cell growth factors, primary screen (AID 1073)", "details": "higher = more signal"}, "[6]": {"biological_target": "Pro-neuregulin-1, membrane-bound isoform (Homo sapiens) (UniProt Q02297)", "sequence (Q02297 whole entry, looked up, canonical isoform)": "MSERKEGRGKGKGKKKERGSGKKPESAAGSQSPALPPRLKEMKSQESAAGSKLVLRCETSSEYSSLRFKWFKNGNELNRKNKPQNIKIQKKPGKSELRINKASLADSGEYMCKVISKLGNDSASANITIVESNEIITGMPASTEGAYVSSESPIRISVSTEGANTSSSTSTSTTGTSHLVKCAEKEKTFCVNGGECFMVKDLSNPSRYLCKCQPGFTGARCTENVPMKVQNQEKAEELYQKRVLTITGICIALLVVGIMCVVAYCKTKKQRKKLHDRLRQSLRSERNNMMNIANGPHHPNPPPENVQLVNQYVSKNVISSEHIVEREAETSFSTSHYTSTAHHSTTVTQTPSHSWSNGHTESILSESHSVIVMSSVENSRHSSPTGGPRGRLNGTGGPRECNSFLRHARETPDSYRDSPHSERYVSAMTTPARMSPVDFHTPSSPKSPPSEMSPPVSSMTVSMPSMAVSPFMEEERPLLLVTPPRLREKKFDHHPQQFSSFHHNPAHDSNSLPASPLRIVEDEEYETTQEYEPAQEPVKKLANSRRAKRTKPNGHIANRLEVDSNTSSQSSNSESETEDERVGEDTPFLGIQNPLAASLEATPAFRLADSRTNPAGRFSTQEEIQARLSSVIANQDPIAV", "assay": "small molecules binding neuregulin-1 protein – biochemical, small-molecule microarray, fluorescence 635/667, psychiatric disease protein project, primary screen (AID 1075);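 note: score combines 667 nm spot fluorescence with signal to noise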", "details": "NRG1 binding, 635 nm fluorescence, higher = more signal"}, "[7]": {"test_system": "Neuregulin-1 EGF-like domain", "assay": "small molecules binding NRG1 EGF domain – biochemical, small-molecule microarray, 635 nm fluorescence, primary screen (AID 1081);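 note: binding of the protein to compounds printed on small-molecule microarray slides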", "details": "higher = more signal"}, "[8]": {"assay": "FRG1 expression reporter modulators in myotubes – cell-based, C2C12 myotubes, firefly/Renilla luciferase, luminescence, FRG1 inhibition for FSHD, primary screen (AID 1084)", "details": "FRG1 promoter luciferase, higher = more signal, called active from +8 up or from −8 down"}, "[9]": {"assay": "small molecules captured by biotinylated probe aFST – biochemical, small-molecule microarray, fluorescence 635/667, stem cell growth factor project, primary screen (AID 1086);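 note: score merges 667 nm fluorescence with signal-to-noise of each printed compound spot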", "details": "higher = more signal"}, "[10]": {"assay": "binders of probe aHhip on microarray, primary screen, stem cell growth factor project, biochemical, small-molecule microarray, fluorescence 635/667 (AID 1087);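 note: score merges spot fluorescence at 667nm with spot signal to noise ratio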", "details": "higher = more signal"}},
  "note": "“And” between values parts separate entries of the source, which are not always exact repeats. Equal values may be shown once. The source made the active and inactive calls.",
  "data": [
    {"smiles": "C=CCN(CCCCC)C(=O)C1N(c2c(Cl)cccc2CO)C(=O)C2C(C(=O)O)C3C=CC21O3", "note": "(stereo not given)", "values": [
      {"measurement": "composite z-score", "setting": "[1]", "result": "1.15 and 1.51"},
      {"measurement": "composite z-score", "setting": "[2]", "result": "-0.58 and -2.44"},
      {"measurement": "composite z-score", "setting": "[3]", "result": "-0.283 and -0.216"},
      {"measurement": "composite z-score", "setting": "[4]", "result": "-1.66 and -1.11"},
      {"measurement": "composite z-score", "setting": "[5]", "result": "-2.36 and -1.86"},
      {"measurement": "composite z-score", "setting": "[6]", "result": "-0.855 and -0.992"},
      {"measurement": "composite z-score", "setting": "[7]", "result": "-0.506 and -0.277"},
      {"measurement": "z-score", "setting": "[8]", "result": "0.887 (inactive) and 0.699 (inactive)"},
      {"measurement": "composite z-score", "setting": "[9]", "result": "-0.898 and -1.06"},
      {"measurement": "composite z-score", "setting": "[10]", "result": "-0.169 and -0.213"}
    ]},
    {"smiles": "C=CCN(CCCC)C(=O)C1N(CCOCCO)C(=O)C2C(C(=O)O)C3C=CC21O3", "note": "(stereo not given)", "values": [
      {"measurement": "composite z-score", "setting": "[1]", "result": "0.398 and 0.725"},
      {"measurement": "composite z-score", "setting": "[2]", "result": "-1.98 and -0.776"},
      {"measurement": "composite z-score", "setting": "[3]", "result": "-0.209 and -0.116"},
      {"measurement": "composite z-score", "setting": "[4]", "result": "-1.13 and -0.467"},
      {"measurement": "composite z-score", "setting": "[5]", "result": "-1.17 and -2.39"},
      {"measurement": "composite z-score", "setting": "[6]", "result": "1.64 and -0.729"},
      {"measurement": "composite z-score", "setting": "[7]", "result": "1.61 and 1.51"},
      {"measurement": "z-score", "setting": "[8]", "result": "0.75 (inactive) and 0.0827 (inactive)"},
      {"measurement": "composite z-score", "setting": "[9]", "result": "-0.792 and -1.02"},
      {"measurement": "composite z-score", "setting": "[10]", "result": "-0.169 and -0.306"}
    ]},
    {"smiles": "CO[C@H]1COC(=O)CC=C[C@@H](C)COC(=O)[C@@H](OCc2ccccc2)C=C[C@@H]1C", "values": [
      {"measurement": "composite z-score", "setting": "[1]", "result": -0.773},
      {"measurement": "composite z-score", "setting": "[2]", "result": 1.86},
      {"measurement": "composite z-score", "setting": "[3]", "result": -0.213},
      {"measurement": "composite z-score", "setting": "[4]", "result": -0.68},
      {"measurement": "composite z-score", "setting": "[5]", "result": -1.02},
      {"measurement": "composite z-score", "setting": "[6]", "result": -0.212},
      {"measurement": "composite z-score", "setting": "[7]", "result": 1.14},
      {"measurement": "z-score", "setting": "[8]", "result": "-0.971 (inactive)"},
      {"measurement": "composite z-score", "setting": "[9]", "result": -0.28},
      {"measurement": "composite z-score", "setting": "[10]", "result": -0.0994}
    ]},
    {"smiles": "CCC[C@@H]1C[C@@]1(CCC)[C@@H](NC(=O)c1ccc(-c2ccccc2)cc1)c1cccc(Cl)c1", "values": [
      {"measurement": "composite z-score", "setting": "[1]", "result": "2.36 and 0.236"},
      {"measurement": "composite z-score", "setting": "[2]", "result": "0.995 and -0.712"},
      {"measurement": "composite z-score", "setting": "[3]", "result": "0.736 and -0.171"},
      {"measurement": "composite z-score", "setting": "[4]", "result": "-0.636 and 0.226"},
      {"measurement": "composite z-score", "setting": "[5]", "result": "-1.01 and 1.53"},
      {"measurement": "composite z-score", "setting": "[6]", "result": "-0.612 and 1.2"},
      {"measurement": "composite z-score", "setting": "[7]", "result": "-0.62 and 1.11"},
      {"measurement": "z-score", "setting": "[8]", "result": "-1 (inactive) and 0.245 (inactive)"},
      {"measurement": "composite z-score", "setting": "[9]", "result": "1.96 and 0.48"},
      {"measurement": "composite z-score", "setting": "[10]", "result": "2.73 and 0.663"}
    ]},
    {"smiles": "C=CCN(CCCCC)C(=O)C(c1cccs1)N(CCOCCO)C(=O)/C=C\\C(=O)O", "note": "(stereo not given)", "values": [
      {"measurement": "composite z-score", "setting": "[1]", "result": "-0.192 and 0.0796"},
      {"measurement": "composite z-score", "setting": "[2]", "result": "0.185 and -1.07"},
      {"measurement": "composite z-score", "setting": "[3]", "result": "-0.157 and -0.113"},
      {"measurement": "composite z-score", "setting": "[4]", "result": "-1.26 and -0.317"},
      {"measurement": "composite z-score", "setting": "[5]", "result": "-1.84 and -1.41"},
      {"measurement": "composite z-score", "setting": "[6]", "result": "-0.661 and -0.969"},
      {"measurement": "composite z-score", "setting": "[7]", "result": "-0.196 and -0.609"},
      {"measurement": "z-score", "setting": "[8]", "result": "0.874 (inactive) and 1.45 (inactive)"},
      {"measurement": "composite z-score", "setting": "[9]", "result": "-1.48 and -0.675"},
      {"measurement": "composite z-score", "setting": "[10]", "result": "-0.0922 and -0.41"}
    ]},
    {"smiles": "COC(=O)[C@H](C)NC(=O)CCC1CC(OC(=O)NCCc2ccc(F)cc2)CC2(CCCC(COC(=O)NCCCN3CCCC3=O)O2)O1", "note": "(stereo not given in full)", "values": [
      {"measurement": "composite z-score", "setting": "[1]", "result": -0.78},
      {"measurement": "composite z-score", "setting": "[2]", "result": 0.267},
      {"measurement": "composite z-score", "setting": "[3]", "result": -0.0358},
      {"measurement": "composite z-score", "setting": "[4]", "result": 0.404},
      {"measurement": "composite z-score", "setting": "[5]", "result": 1.25},
      {"measurement": "composite z-score", "setting": "[6]", "result": 0.623},
      {"measurement": "composite z-score", "setting": "[7]", "result": 1.2},
      {"measurement": "z-score", "setting": "[8]", "result": "0.434 (inactive)"},
      {"measurement": "composite z-score", "setting": "[9]", "result": 0.367},
      {"measurement": "composite z-score", "setting": "[10]", "result": 0.0373}
    ]},
    {"smiles": "COC(=O)[C@@]1(Cc2ccccc2)[C@H]2c3cc(C(=O)N(C)C)n(C[C@H](O)CO)c3C[C@H]2CN1C(=O)c1ccccc1", "values": [
      {"measurement": "composite z-score", "setting": "[1]", "result": "0.323 and 0.439"},
      {"measurement": "composite z-score", "setting": "[2]", "result": "-0.347 and 0.188"},
      {"measurement": "composite z-score", "setting": "[3]", "result": "0.0002 and -0.0065"},
      {"measurement": "composite z-score", "setting": "[4]", "result": "0.122 and 0.158"},
      {"measurement": "composite z-score", "setting": "[5]", "result": "1.15 and 1.53"},
      {"measurement": "composite z-score", "setting": "[6]", "result": "2.1 and 2.01"},
      {"measurement": "composite z-score", "setting": "[7]", "result": "1.47 and 1.03"},
      {"measurement": "z-score", "setting": "[8]", "result": "1.92 (inactive) and 0.827 (inactive)"},
      {"measurement": "composite z-score", "setting": "[9]", "result": "0.606 and 0.955"},
      {"measurement": "composite z-score", "setting": "[10]", "result": "0.174 and 0.192"}
    ]},
    {"smiles": "COC(=O)C1=C(C)N(Cc2ccccc2)[C@]23O[C@](C(=O)OC)(C(=O)N2[C@@H]1c1ccccc1)[C@H]1C(=O)N(C)C(=O)[C@H]13", "values": [
      {"measurement": "composite z-score", "setting": "[1]", "result": "-0.342 and -0.556"},
      {"measurement": "composite z-score", "setting": "[2]", "result": "0.117 and 0.134"},
      {"measurement": "composite z-score", "setting": "[3]", "result": "-0.137 and -0.0212"},
      {"measurement": "composite z-score", "setting": "[4]", "result": "0.566 and 0.842"},
      {"measurement": "composite z-score", "setting": "[5]", "result": "0.585 and 0.405"},
      {"measurement": "composite z-score", "setting": "[6]", "result": "1.14 and -0.0494"},
      {"measurement": "composite z-score", "setting": "[7]", "result": "1.17 and 0.892"},
      {"measurement": "z-score", "setting": "[8]", "result": "-0.564 (inactive) and 0.0169 (inactive)"},
      {"measurement": "composite z-score", "setting": "[9]", "result": "0.271 and 0.2"},
      {"measurement": "composite z-score", "setting": "[10]", "result": "0.0439 and -0.121"}
    ]},
    {"smiles": "C=C[C@@H](OC)[C@H](O)c1ccc(OC)c(O)c1", "values": [
      {"measurement": "composite z-score", "setting": "[1]", "result": "-0.407 and 0.724"},
      {"measurement": "composite z-score", "setting": "[2]", "result": "0.415 and -0.675"},
      {"measurement": "composite z-score", "setting": "[3]", "result": "0.177 and -0.175"},
      {"measurement": "composite z-score", "setting": "[4]", "result": "0.0573 and -1.49"},
      {"measurement": "composite z-score", "setting": "[5]", "result": "0.113 and -0.602"},
      {"measurement": "composite z-score", "setting": "[6]", "result": "-0.44 and -0.559"},
      {"measurement": "composite z-score", "setting": "[7]", "result": "0.225 and -0.758"},
      {"measurement": "z-score", "setting": "[8]", "result": "0.0163 (inactive) and -0.152 (inactive)"},
      {"measurement": "composite z-score", "setting": "[9]", "result": "-0.209 and -0.844"},
      {"measurement": "composite z-score", "setting": "[10]", "result": "-0.0994 and -0.296"}
    ]}
  ]
}
